High-throughput results from PubChem BioAssay.
An excerpt weighted towards active compounds, which were near 5.9% of everything screened.
ALR H2O2 inh – inhibitors of human sulfhydryl oxidase ALR | purified ALR, DTT oxidation, H2O2 HRP-luminol luminescence | inhibition, % (no concentration beside the values) | hit rate 3.8% among 290,000;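 active = mean replicate inhibition above about 79%, with every replicate also reaching it, limit read from the data; inconclusive = only one of the two criteria met; inactive = mean below limit and not every replicate reaching it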
Rtt109 HAT inh – C. albicans Rtt109 histone acetyltransferase inhibition; Q5AAJ8; purified Rtt109/Vps75, ThioGlo CoA-SH fluorescence, 4 h; inhibition, % at 34.9 µM; hit rate 0.16% among 330,000; AID 540336;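 active = inhibition of at least 50% in every replicate; inconclusive = best replicate reaches 50% inhibition but some replicates fall short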
PRMT1 FP inh – inhibitors of human PRMT1 | Q99873 | recombinant PRMT1, activity-based probe fluorescence polarization | inhibition, % at 2.79 µM | hit rate 1.3% among 370,000 | AID 652257;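 active = inhibition above about 21% made by adding two undisclosed values, limit read from the data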
LANA-H2A inh – blocks KSHV LANA binding to histone H2A/H2B. Q9QR71. cell-free LANA-H2A/H2B peptide, fluorescence polarization. inhibition, % (test concentration not listed). hit rate 0.6% among 320,000. AID 2629; in the data active = inhibition mostly above about 10%, no sharp cut-off; inactive = mostly below about 6.7%
ABHD5 PLIN5 PPI – ABHD5-PLIN5 protein interaction inhibition; inhibition, % at 4 µM; Split G. princeps luciferase complementation, luminescence, 4 h; Q00G26+Q8WTS1; hit rate 0.78% among 360,000; AID 602281;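 active = inhibition above the mean inhibition across every tested compound plus 3 SD, cut at about 22% in these data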;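 also: 0% = DMSO only wells and the 100% control is not disclosed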
rCAG RNA binder – molecules binding r(CAG) RNA repeats; r(CAG) RNA repeat, TO-PRO-1 dye displacement fluorescence; inhibition, % at 3 µM; hit rate 1.3% among 370,000;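 active = inhibition above the plate cutoff, the mean of all test compounds on that plate plus 3 SD, cut at about 35% in these data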;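 also: 0% = DMSO alone and 100% = 100 µM mitoxantrone as full dye displacement; higher means more dye released from RNA so lower well fluorescence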
Starred values were filed as active, the others as inactive; ? = inconclusive; . = no result shown; ! = a repeat was not active.

SMILES	ALR H2O2 inh	Rtt109 HAT inh	PRMT1 FP inh	LANA-H2A inh	ABHD5 PLIN5 PPI	rCAG RNA binder
CN(C)c1ccc(/C=C2/C(=N\O)C3CCN2CC3)cc1	99*	2	0	4	-7	-4
c1ccc(CN2COC3CCCCCC32)cc1 (stereo not drawn)	.	.	.	.	-2	.
Cc1cnc(-n2c(=S)[nH]c3ccccc3c2=O)s1	97*	?	-3	0	0	5
O=C(O)c1cc[c]([Hg][Cl])cc1	?	-13	.	4	82*	.
Oc1ccccc1/C=N/NP(=S)(c1ccccc1)c1ccccc1	-1	2	11	-5	-5	6
CN1C(=O)[C@@]23C[C@]4(c5c[nH]c6ccccc56)c5ccccc5N(S(=O)(=O)c5ccccc5)[C@@H]4N2C(=O)[C@@H]1SS3	.	.	1	.	.	.
CCC(C)N1C(=O)NC(=O)C2(Cc3c(ccc4ccccc34)N(C)C2)C1=O (stereo not drawn)	93*	10	19	1	-7	0
C[n+]1c(-c2ccccc2)sc2ccccc21	8	4	35*	-2	-2	-3
CN1C2(C)c3ccccc3C1(c1ccccc1)c1ccccc12	.	.	-2	.	.	1
CCOc1ccc2nc(N=Nc3c(O)[nH]c(=S)[nH]c3=O)sc2c1	96*	13	0	0	3	30
CN(C)c1ccc(NC(=O)CN2C(=O)CN=C(c3ccccc3)c3ccccc32)cc1	99*	-4	-1	2	6	2
Clc1cc(Cl)cc(CN2Cc3cc(Br)ccc3-n3nncc3C2)c1	.	.	-2	.	.	2
CCN1C(=O)C(=C2C=C(C)N(Cc3ccco3)C(C)=C2)C(=O)N(CC)C1=S	5	.	1	6	7	0
CCC(C)n1c(O)c(C(c2ccccn2)c2c(O)n(C(C)CC)c(=S)[nH]c2=O)c(=O)[nH]c1=S (stereo not drawn)	1	-5	10	4	-26	10
C=CC1CN2CCC1CC2[C@@H](OC(=O)c1ccc(OC)cc1)c1ccnc2ccccc12 (stereo partly drawn)	-5	8	0	32*	1	-5
COC(=O)C12CCc3cc(OC)ccc3C1=CC(=O)C2 (stereo not drawn)	.	.	0	.	10	1
CCN1C(=O)/C(=C/c2ccc(N(CC)CC)cc2OC)C(=O)NC1=S	19	.	10	1	-3	3
C=CCn1c(O)c(/C=N/NC(=O)CCCC)c(=O)[nH]c1=S	90*	10	-6	0	-5	2
Cc1nn(Cc2ccccc2)c(C)c1C=C1C(=O)NC(=O)NC1=O	95*	.	19	-1	11	4
CC(=O)Nc1ccc(C(=O)OCC(=O)Nc2ccc(Cl)cc2C(=O)c2ccccc2)cc1	0	9	0	-4	-4	6
CNCCc1ccc(O)c(O)c1	97*	-2	21*	3	-4	1
O=c1[nH]c(=S)n(CCC2=CCCCC2)c(O)c1/C=N/Nc1ccccc1	97*	28	13	-4	9	23
COc1c(C=C2C(=O)NC(=O)NC2=O)c(CCN(C)C(=O)c2ccccc2)cc2c1OCO2	96*	4	16	-3	13	-2
O=C(NCCN1CCC2(CC1)C(=O)NCN2c1ccccc1)c1ccc(OC(F)(F)F)cc1	.	.	9	.	.	3
C[C@]12CCC(=O)C=C1CC[C@@H]1C2CC[C@]2(C)C(=O)CCC12 (stereo partly drawn)	-3	0	-3	-1	-10	-3
SMILES	ALR H2O2 inh	Rtt109 HAT inh	PRMT1 FP inh	LANA-H2A inh	ABHD5 PLIN5 PPI	rCAG RNA binder
CCOc1ccc(N2C(=O)NC(=O)/C(=C\c3cc(OC)c(OC)cc3[N+](=O)[O-])C2=O)cc1	56	14	.	-3	7	.
OC(CN1CCOCC1)c1csc2ccccc12 (stereo not drawn)	-41	-2	0	8	2	-1
CC(C)n1c(O)c(C2c3cc(Cl)ccc3Oc3[nH]c(=O)n(C(C)C)c(=O)c32)c(=O)[nH]c1=O (stereo not drawn)	.	0	.	.	37*	.
CCc1cc(OC)c(CCN)cc1OC	.	.	-2	.	.	1
CN(C)[C@@H]1C(=O)C(C(N)=O)=C(O)[C@@]2(O)C(=O)C3=C(O)c4c(O)ccc(Cl)c4[C@@](C)(O)[C@H]3C[C@@H]12	-27	-11	24*	-4	-11	22
CCN(CC)c1ccc(N=Cc2c(O)n(Cc3ccccc3)c(=O)[nH]c2=O)cc1	-8	-4	2	6	-6	0
Cc1ccc(-n2nc(C)c3c2NC(=O)CSC3c2ccc3c(c2)OCO3)cc1 (stereo not drawn)	-4	1	12	3	-23	5
COc1cc(/C=C(/C)[N+](=O)[O-])ccc1OCc1ccccc1Cl	3	.	.	-1	90*	.
Cn1c(O)c(C(=Nc2ccccc2)SCc2ccccc2Cl)c(=O)n(C)c1=O	96*	0	10	1	-2	3
C=CCN1CCc2cccc3c2[C@H]1Cc1ccc(O)c(O)c1-3	99*	1	40*	2	2	7
CCCOc1ccc(C(=O)NC(=S)N2C[C@H]3C[C@H](C2)c2cccc(=O)n2C3)cc1	4	-3	25*	1	-3	4
C=CCN1C(=O)NC(=O)/C(=C/c2cc3c4c(c2)CCCN4CCC3)C1=O	99*	-6	5	7	-4	6
O=[N+]([O-])/C=C/c1c(Cl)cccc1Cl	.	7	3	.	22*	4
COc1cc(/C=C/C(=O)c2c(O)n(CCc3ccccc3)c(=O)[nH]c2=O)ccc1O	97*	-4	-2	0	1	19
NC(Cc1cc(O)c(O)cc1O)C(=O)O (stereo not drawn)	.	.	.	17	.	.
C[C@H]1COc2cc(N3CCN(C)CC3)ccc2S(=O)(=O)N1	.	.	3	.	-3	1
COP(=O)(OC)C1(Nc2ccc(C)cc2)CCCCC1	99*	2	-2	0	5	-3
Cc1cc(C)c2c(c1)-c1cc(C)nn1C(c1cccnc1)N2 (stereo not drawn)	99*	2	7	4	11	-1
CCN(CC)c1ccc(N=Cc2c(O)n(-c3ccccc3)c(=O)[nH]c2=O)cc1	81*	4	25*	1	-2	10
COc1ccccc1Cn1c(SCC(=O)C(C)(C)C)nc2cc(C(=O)N3CCC4(CC3)OCCO4)ccc2c1=O	-40	.	.	12*	.	.
C[C@]12CCC3C(CC[C@H]4C[C@@H](O)CC[C@]34C)C1=CC[C@@H]2O (stereo partly drawn)	.	.	-2	.	1	1
CC(Cc1ccccc1)NC(=O)Cc1ccc(N(C)C)cc1 (stereo not drawn)	99*	-2	-1	0	4	-3
COc1ccc2c3c([nH]c2c1)C(C)=NCC3	13	6	2	-20	5	1
O=C(O)C12C3CCCC1C32c1ccccc1 (stereo not drawn)	99*	.	1	-7	-2	0
Cn1cccc1/C=C1\C(=O)NC(=O)N(CCC2=CCCCC2)C1=O	.	9	0	.	-19	10
O=C(O)C1C2c3ccccc3C(O)C1(C(=O)O)c1ccccc12 (stereo not drawn)	.	10	2	.	0	3
